This note sets out measurements from PubChem BioAssay.

SMILES strings stand for the structures. Active and inactive are the calls of the source. Unless noted, how the calls were made is not given here.

The test system of assay [1] is XIP peptide (Xip251-270) binding. Description: small-molecule binders of XIP peptide, primary screen, biochemical, small-molecule microarray, fluorescence 635/667 nm, 0.1 µg/mL protein (AID 1182). As to conditions: fluorescent protein binding, 635 nm, higher = more signal, called active from +8 up or from −8 down.
For a further assay, the system named is XIP peptide (Xip251-270). Description: small-molecule binders of XIP peptide, primary screen, biochemical, small-molecule microarray, fluorescence 635/667 nm, 0.5 µg/mL protein (AID 1183). The note with it: small-molecule microarray binding, fluorescence 635 nm; higher = more signal.
Assay [2] is described as follows: Plasmodium falciparum growth inhibition, primary screen, strain 3D7, DAPI fluorescence, 100 nL (AID 1184).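 Further: parasites grown inside human red blood cells in medium with human serum.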 As to conditions: P. falciparum 3D7 growth, 3 d, higher = more signal.
In assay [3] the target is Homeobox protein Hox-A13 (Mus musculus) (UniProt Q62424). Nature of the assay: inhibitors of HoxA13-DNA binding, primary screen, biochemical, fluorescence polarization, labeled oligonucleotide (AID 1185). The note with it: 15 min, higher = more signal, called active from +8 up or from −8 down. In general terms: In fluorescence polarisation assays a small probe gives low polarisation when free and higher when bound to something large.
Chain of Homeobox protein Hox-A13 (Mus musculus) (Q62424 whole entry, looked up): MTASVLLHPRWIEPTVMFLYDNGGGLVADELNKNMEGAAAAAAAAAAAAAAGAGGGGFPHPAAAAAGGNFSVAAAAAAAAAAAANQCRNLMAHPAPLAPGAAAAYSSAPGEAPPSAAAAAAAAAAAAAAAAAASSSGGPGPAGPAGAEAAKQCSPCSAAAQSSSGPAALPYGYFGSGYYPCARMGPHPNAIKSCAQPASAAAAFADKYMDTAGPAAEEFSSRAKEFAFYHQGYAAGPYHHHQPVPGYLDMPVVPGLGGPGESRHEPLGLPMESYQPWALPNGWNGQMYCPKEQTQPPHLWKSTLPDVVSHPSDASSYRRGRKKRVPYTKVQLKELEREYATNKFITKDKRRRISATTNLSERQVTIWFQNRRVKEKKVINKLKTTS

A short description of assay [4]: inhibitors of hydroxyurea-induced Chk1 phosphorylation, primary screen, imaging, HeLa, phospho-Chk1 antibody, percent positive cells (AID 1186). As to conditions: hydroxyurea-induced phospho-Chk1 immunofluorescence imaging, higher = more signal.
The nature of assay [5]: inhibitors of hydroxyurea-induced Chk1 phosphorylation, primary screen, imaging, HeLa, phospho-Chk1 nuclear intensity (AID 1187). The note with it: hydroxyurea-induced phospho-Chk1 immunofluorescence imaging, higher = more signal.

With `COc1ccc([Si](C)(C)[C@H]2[C@H](CC(=O)N3Cc4ccccc4C[C@H]3CO)O[C@@]3(C(=O)N(Cc4ccc(N5C(=O)c6cccc7cccc5c67)cc4)c4ccccc43)[C@@H]2C)cc1`, the composite z-score in assay [1] is 1.23 (inactive); in the assay with XIP peptide (Xip251-270), 0.738. The z-score is -1.79 in assay [2], -2.7 (inactive) in assay [3], -1.02 (inactive) in assay [4] and -0.113 (inactive) in assay [5].
For the compound `COCCOC(=O)N1C(=O)[C@@]2(c3ccccc31)[C@H](c1ccc(OCCO)cc1)N1[C@H](c3ccccc3)[C@H](c3ccccc3)OC(=O)[C@H]1[C@@H]2C(=O)N1CCCCCCC1`, the composite z-score was 8.16 (active) in assay [1] and 1.04 in the assay on XIP peptide (Xip251-270). Besides, the z-score in assay [2] is -2.08; in assay [3], -15.8 (active); in assay [4], -0.17 (inactive); in assay [5], 0.128 (inactive).
Turning to `CC(C)CNC(=O)[C@@]1(c2ccc([N+](=O)[O-])cc2)CC(=O)N(C2CCCCC2)[C@@H]1c1ccc(CO)cc1`, the composite z-score in assay [1] was 0.32 (inactive); in the assay on XIP peptide (Xip251-270), 0.104. Moreover, the z-score in assay [2] was -0.672; in assay [3], -2.24 (inactive); in assay [4], 0.0803 (inactive); in assay [5], 0.515 (inactive).
Turning to `C=C(CCCC)C(=O)CC[C@@H](OC(=O)c1cccnc1)c1ccc(OCCO)cc1`, the figures for the composite z-score (in assay [1]; with XIP peptide (Xip251-270)) were 0.408 (inactive) and 0.713, respectively. In addition, the z-score was -2.28 in assay [2], -3.82 (inactive) in assay [3], 1.27 (inactive) in assay [4] and 1.21 (inactive) in assay [5].
Turning to `C=C(COC)C(=O)CC[C@@H](OC(=O)c1cccnc1)c1ccccc1OCCO`, the composite z-score in assay [1] was -0.288 (inactive); in the assay with XIP peptide (Xip251-270), -0.576. Also, the z-score in assay [2] is -3.07; in assay [3] it was -4.3 (inactive); in assay [4], 0.329 (inactive); in assay [5] it was 0.162 (inactive).
For `COC(=O)[C@@]1(Cc2ccc(OC)cc2)[C@H]2c3cc(C(=O)N4CCCC4)n(Cc4ccc(OC(F)(F)F)cc4)c3C[C@H]2CN1C(=O)c1ccccc1`, the composite z-score in assay [1] was 0.931 (inactive); with XIP peptide (Xip251-270) it was 0.702. For the same compound, the z-score is -1.29 in assay [2], -2.94 (inactive) in assay [3], 0.168 (inactive) in assay [4] and 0.569 (inactive) in assay [5].
For `COCCOC(=O)N1C(=O)[C@@]2(c3cc(C#CCCO)ccc31)[C@H](C(=O)N1CCCCCCC1)[C@H]1C(=O)O[C@H](c3ccccc3)[C@H](c3ccccc3)N1[C@@H]2c1ccccc1OCCO`, the composite z-score was 0.867 (inactive) in assay [1] and 0.6 in the assay with XIP peptide (Xip251-270). The z-score in assay [2] is -2.18; in assay [3], 3.5 (inactive); in assay [4], 0.204 (inactive); in assay [5], 0.606 (inactive).
Consider `CC(C)c1ccc(NN2C(C(O)Cc3ccccc3)C=CC3C(=O)N(c4ccccc4)C(=O)C32)cc1` (configuration not stated), for which the values for the composite z-score (in assay [1]; with XIP peptide (Xip251-270)) were -0.0839 (inactive) and 0.655, respectively. For the same compound, the z-score was -0.0057 in assay [2], -2.98 (inactive) in assay [3], 0.656 (inactive) in assay [4] and 0.37 (inactive) in assay [5].
As for `Cc1ccc([C@H]2C(C(=O)O)=C[C@@H](C(C)(C)C)N2S(=O)(=O)c2ccc(C)cc2)cc1`, the composite z-score in assay [1] was 0.629 (inactive); with XIP peptide (Xip251-270), 0.854. Further, the z-score in assay [2] was 1.64; in assay [3], -4.73 (inactive); in assay [4] it was 0.695 (inactive); in assay [5], 0.255 (inactive).
Turning to `CN(C)CCCCCCNC(=O)[C@@H]1C[C@@H]2C(=O)N[C@@H](CCCCN)C(=O)N2[C@@H]1c1ccc(O)cc1`, the composite z-score in assay [1] was 0.802 (inactive); in the assay on XIP peptide (Xip251-270), 0.753. The z-score is -1.02 in assay [2], -1.14 (inactive) in assay [3], 0.291 (inactive) in assay [4] and 0.481 (inactive) in assay [5].
On to `COC(=O)[C@@]1(Cc2ccccc2CN=[N+]=[N-])N=C(c2ccc(OCCCO)cc2)O[C@H]1c1ccccc1`, for which the composite z-score in assay [1] is 2.54 (inactive); in the assay with XIP peptide (Xip251-270), 0.766. In addition, the z-score in assay [2] is -2.34; in assay [3], -4.51 (inactive); in assay [4], 0.022 (inactive); in assay [5], 0.55 (inactive).
Regarding `[N-]=[N+]=Nc1ccccc1C[C@]1(C(=O)NCc2ccccc2)COC(c2ccc(OCCCO)cc2)=N1`, the figures for the composite z-score (in assay [1]; in the assay on XIP peptide (Xip251-270)) were 0.261 (inactive) and 0.651, respectively. In addition, the z-score in assay [2] was -2.38; in assay [3] it was -5.36 (inactive); in assay [4], -0.364 (inactive); in assay [5], -0.571 (inactive).
As for `NCCCCCNC(=O)[C@H]1C[C@H]2C(=O)N[C@@H](Cc3ccccc3)C(=O)N2[C@H]1c1ccc(O)cc1`, the composite z-score was 1.46 (inactive) in assay [1] and 0.75 in the assay with XIP peptide (Xip251-270). The z-score in assay [2] is -0.236; in assay [3] it was -3.78 (inactive); in assay [4], 1.01 (inactive); in assay [5], 0.921 (inactive).
With `Cc1ccc(F)cc1S(=O)(=O)N[C@@H]1CCN(Cc2cccc3[nH]ccc23)C1`, the composite z-score in assay [1] is -0.605 (inactive); in the assay on XIP peptide (Xip251-270), 0.578. Moreover, the z-score in assay [2] was -0.797; in assay [3], -3.62 (inactive); in assay [4], -0.561 (inactive); in assay [5] it was -0.948 (inactive).
`C=CCN1C(=O)[C@]2(O[C@H](CCO)[C@@H]([Si](C)(C)c3ccc(OC)cc3)[C@@H]2C)c2cc(N3C(=O)COc4ccccc43)ccc21`: the composite z-score in assay [1] is 0.879 (inactive); with XIP peptide (Xip251-270) it was 0.677. Moreover, the z-score in assay [2] is -2.85; in assay [3] it was -3.34 (inactive); in assay [4] it was -1.42 (inactive); in assay [5], -1.34 (inactive).
As to `CO[C@H]1O[C@H](CO)[C@@H](OC(=O)Nc2ccc(C#N)cc2)[C@@H]2OC(=O)[C@H](Cc3cccc(Br)c3)C/C=C/C[C@@H](Cc3cccc(Br)c3)C(=O)O[C@@H]12`, the composite z-score in assay [1] was 0.685 (inactive); in the assay on XIP peptide (Xip251-270) it was 0.254. Also, the z-score in assay [2] is -1.47; in assay [3], 1.1 (inactive); in assay [4], -0.353 (inactive); in assay [5], -0.388 (inactive).
Take `O=C(N1CCOCC1)[C@@]1(CCS(=O)(=O)c2ccccc2)N=C(c2ccc(OCCCO)cc2)O[C@H]1c1ccccc1`: the composite z-score was 1.79 (inactive) in assay [1] and 0.747 in the assay on XIP peptide (Xip251-270). For the same compound, the z-score in assay [2] was -1.39; in assay [3] it was -5.53 (inactive); in assay [4] it was 0.0192 (inactive); in assay [5] it was 0.249 (inactive).
